The list is not random: actives were taken first. Their share in the collection is about 1.4%.
BJeLR lethal = kills HRASV12-expressing BJeLR cells. AID 1554. hit rate 0.17% among 300,000. BJeLR (HRASV12) viability, CellTiter-Glo ATP luminescence, 48 h. inhibition, % (no concentration beside the values); in the data active = inhibition above about 50%
PrP UTR inh = inhibition of PrP 5' UTR reporter expression. inhibition, % (concentration not given with the values). hit rate 0.35% among 340,000. AID 488862. cell-based PrP 5' UTR mRNA reporter, plate reader; in the data active = inhibition above about 52%; note: 0 = median of the neutral control wells
RN4220 kill = S. aureus RN4220 growth inhibition; OD600, 16 h; inhibition, % (concentration not given with the values); hit rate 0.33% among 330,000; AID 1259311; in the data active = inhibition above about 85%;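 note: plate controls were untreated cells for no effect and reference antibiotic for full effect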
PfHsp40 yeast = compounds rescuing yeast from Plasmodium falciparum HSP40 toxicity; S. cerevisiae expressing PfHsp40, growth rescue, ATP luminescence; growth rescue, % at 12.5 µM; hit rate 0.68% among 340,000; AID 504582; in the data active = growth rescue above about 28%, passing the limit was not always enough;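 note: yeast W303a lacking pdr1 and pdr3 grown in galactose medium; growth measured after three days at 30 °C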
Yp Topo-I inh = blocks Yersinia pestis topoisomerase I activity; Y. pestis Topo-I cleavage product accumulation, plate reader; activity, % at 10 µM; hit rate 0.064% among 360,000; AID 504884; in the data active = activity above about 50%, passing the limit was not always enough
Sa ugtP lethal = kills S. aureus RN4220 lacking UgtP | S. aureus RN4220 ugtP deletion, OD600 growth, 16 h | growth inhibition, % (test concentration not listed) | hit rate 0.54% among 330,000 | AID 1259309; in the data active = growth inhibition above about 68%;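 note: plate controls were untreated wells for no effect and antibiotic for full effect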
Numbers without * were called inactive; x = no result given.

SMILES	BJeLR lethal	PrP UTR inh	RN4220 kill	PfHsp40 yeast	Yp Topo-I inh	Sa ugtP lethal
O=C(N/N=C/c1cc2c3c(c1O)CCCN3CCC2)c1ccccc1O	53*	33	x	176*	-27	x
COc1ccc(NC(=S)NC(=O)/C=C/c2cccs2)cc1	-8	-38	1	-1	5	84*
C=CCN(CC=C)S(=O)(=O)c1ccc(NC(=S)NC(=O)c2ccc(-c3ccccc3)cc2)cc1	-1	-18	2	0	16	-1
O=C(O)CC1c2cc(F)ccc2S(=O)(=O)N1C1CCCC1 (stereo not drawn)	x	x	1	x	x	-2
COC(=O)c1ccc(Oc2nc3c(c(=O)n(C)c(=O)n3C)n2CCC(C)C)cc1	-14	-3	2	-1	6	11
CCCC(C#Cc1cc(OC)cc(OC)c1)=C1c2ccccc2C(=O)N1c1ccccc1	x	x	0	x	x	2
Nc1nc(N(Cc2ccccc2)Cc2ccccc2)nc(C(F)(F)F)n1	x	x	7	3	17	98*
CCCCCCCCN1[C@@H](CC(=O)OCC)c2ccc(C(F)(F)F)cc2S1(=O)=O	-10	-23	x	38*	39	x
CCOC(=O)C1(Cc2ccccc2)CCCN(CCO)C1 (stereo not drawn)	-4	-64	2	0	10	2
CN(C)S(=O)(=O)c1ccc(N2CCCC2)c(C(=O)NNC(=O)c2ccccc2)c1	x	-11	95*	0	5	75
CC(N)=C(C#N)C(=O)COC(=O)c1cc(-c2cccc3ccccc23)nc2ccccc12	x	x	-2	x	x	-16
Cc1cccc(C(=O)O/N=C(\N)Cc2cccc3ccccc23)c1	5	-24	3	300*	6	2
O=C(CSc1cccc[n+]1[O-])c1cc(Cl)ccc1Cl	3	-45	8	80*	3	11
CC1(C)C(=O)CC[C@@]2(C)C1CC[C@]1(C)C2C(=O)C=C2C3C[C@@](C)(C(=O)O)CC[C@]3(C)CC[C@@]21C (stereo partly drawn)	x	x	15	x	x	31
CCCCNC(=O)OC1CC2CCCC(=O)N3CCC(C1)C23 (stereo not drawn)	x	x	-2	x	x	-7
CC(C)CC(NC(=O)c1nc[nH]c1C(=O)NCC(=O)OC(C)(C)C)C(=O)OC(C)(C)C (stereo not drawn)	x	x	1	x	x	1
O=C1CCCN1CCC1CCN(C(=S)Nc2ccc(F)cc2)CC1	4	6	2	99*	5	4
O=C1NN(c2ccc(F)c(Cl)c2)C(=O)/C1=C\c1cccc(OC(=O)c2cccs2)c1	9	-10	1	85*	-31	-1
Cc1ccc(NC(=O)/C=C/c2ccc([N+](=O)[O-])s2)c(C)c1	15	-47	26	9	-13	4
Nc1nc(N)c2cc(Sc3ccc(Cl)cc3)ccc2n1	x	x	x	x	-1	x
CSc1cccc(NC(=O)/C=C/c2cccc(Cl)c2)c1	-2	-53	14	245*	-12	-18
O=[N+]([O-])c1cccc2nc(-c3ccccc3)c(-c3ccccc3)nc12	9	-10	3	1	1	97*
COc1ccc(/C=N/Nc2ccc([N+](=O)[O-])cc2)cc1Cn1cc([N+](=O)[O-])cn1	4	-22	x	0	-7	x
O=[N+]([O-])c1ccc(COc2ccccc2C=NO)cc1	x	x	4	x	x	2
Brc1ccc(-c2ccc(C=NNc3nc4ccccc4[nH]3)o2)cc1	x	x	86*	x	x	80
SMILES	BJeLR lethal	PrP UTR inh	RN4220 kill	PfHsp40 yeast	Yp Topo-I inh	Sa ugtP lethal
CC(=NNC(=O)C(=O)NN=C(C)c1ccccc1)c1ccccc1	x	x	5	x	x	6
O=C(COC(=O)c1ccc2c(c1Cl)C(=O)c1ccccc1C2=O)NC1CCCCC1	-5	-9	4	2	-8	-4
Cc1onc(-c2ccccc2)c1C(=O)NCc1ccc2c(c1)OCO2	6	-1	9	0	5	4
COc1cc(C=CC(=O)N2C(=O)c3cccc(N)c3C2=O)cc(OC)c1OC	x	x	11	x	x	-1
COc1cccc(OCC(=O)Nc2ccncc2)c1	0	-30	5	-2	-17	7
NCCCCC1CNC(=O)C(=O)N1CCCCC1CCCCC1 (stereo not drawn)	x	x	2	x	x	-1
Fc1ccccc1-c1ccc(C=NNc2nc3ccccc3[nH]2)o1	x	x	-2	x	x	-22
CC(=Cc1ccc(C(=O)O)cc1)c1ccc2c(c1)C(C)(C)CCC2(C)C	x	x	77	x	x	99*
Cc1ccc(N(C(=O)CNC(=O)c2ccco2)C(C(=O)NC2CCCCC2)c2cccnc2)cc1C (stereo not drawn)	5	-5	4	-1	9	1
CC1C=C(C(=O)N2CCN(Cc3ccccc3)CC2)OC(OCc2ccc(CO)cc2)C1 (stereo not drawn)	x	x	4	x	x	2
Cc1cc(C)nc(NS(=O)(=O)c2ccc(NC(=S)NC(=O)CC(C)C)cc2)n1	-4	-16	4	-1	-5	84*
CC(C)NC(=O)N(C)CC1Oc2ccc(NC(=O)CCN3CCOCC3)cc2CC(=O)N(C(C)CO)CC1C (stereo not drawn)	x	x	2	x	x	4
O=C(Nc1cccc(Cl)c1N1CCCC1)c1cc2ccccc2o1	-4	-34	-12	0	19	89*
C[C@@H](CN1CCC[C@H]1CN1C(N)=NC[C@@H]1Cc1ccccc1)N1C[C@@H](Cc2ccccc2)N(CCc2ccc(Cl)c(Cl)c2)C1=N	x	-13	x	5	-6	x
C=C1CCN(C(CC(C)C)C(=O)N2CCCC2)S(=O)(=O)c2ccccc21 (stereo not drawn)	x	x	5	x	x	-8
CCOC(=O)C1C2COc3ccc(C)cc3C2N2C(=O)c3cc(Br)ccc3NC(=O)[C@@]12C (stereo partly drawn)	x	x	-1	x	x	-14
COC(=O)C1C2c3ccccc3C(c3ccccc32)C1(C)C(=O)OC (stereo not drawn)	x	0	4	35*	-6	-1
S=C(NCCCc1ccccc1)Nc1ccccc1Cl	-10	-16	-7	223*	0	-34
N#CCC(=O)NNC(=S)NC(=O)C(c1ccccc1)c1ccccc1	-2	0	8	21	-5	-4
COc1ccc(C2CC(=O)C=C(c3ccc4c(c3)sc3ccccc34)C2)cc1 (stereo not drawn)	x	x	-2	x	x	0
CCN1C(=O)c2cccc3c(S(=O)(=O)Nc4nc(C)cs4)ccc1c23	5	-24	28	1	-1	95*
COc1ccc(S(=O)(=O)N(C)CC2Oc3ccc(NC(=O)Nc4ccc5c(c4)OCO5)cc3CC(=O)N(C(C)CO)CC2C)cc1 (stereo not drawn)	x	x	2	x	x	-3
CCCCCCCCCCCCN1[C@@H](CC(=O)O)c2cc(F)ccc2S1(=O)=O	15	-5	x	49*	16	x

High-throughput results from PubChem BioAssay.
